# Bioassay records from PubChem BioAssay.
# Shiga toxin inh: A qHTS for Small Molecule Inhibitors of Shiga Toxin; inhibition, % at 38.7 µM; Vero cells, Shiga toxin protein synthesis inhibition reporter; 9.2% of 290,000 active; in the data active = inhibition mostly above about 28%, no sharp cut-off; inactive = mostly below about 43%; also: 0% is about no effect
# FBPA Giardia inh: qHTS Assay for Inhibitors of Fructose-1,6-bisphosphate Aldolase from Giardia Lamblia. 0.71% of 290,000 active. purified Giardia FBPA. Potency, µM (doses to about 59.6 µM), without a hit: at the highest dose activity, negative = inhibition, hits mostly inhibitors. AID 2451, 2010. A8B2U2; also: potency is read from the fitted curve at half-maximal effect; % is scaled to controls: 0 for no effect and ±100 for the full control effect; nearly all actives have a fitted effect of over 55% in size
#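 40 nM FBPA preincubated 10 min at RT with compound (up to 57.5 uM final), then substrate plus GAPDH/TPI/NAD/arsenate coupling and diaphorase/resazurin added. Fluorescence read after 20 min at RT, 525/598 nm.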
# NS1 inh: qHTS Assay for Inhibitors of Influenza NS1 Protein Function | 0.4% of 270,000 active | Potency, µM (series often up to 46.1 µM), inactives show at the highest dose activity, positive = more growth; calls by dose curve; also: potency is read from the fitted curve at half-maximal effect; actives are rising curves; nearly all actives have a fitted effect of over 50% in size
#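 S. cerevisiae expressing influenza A NS1, grown in glucose, washed, then diluted 1:100 into pH 6.0 -URA galactose medium with 23 nl compound. Growth recovery read as OD600; NS1-free strain serves as control.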
# LmPK inhibitor: qHTS Assay for Inhibitors of Leishmania Mexicana Pyruvate Kinase (LmPK); Q27686; purified LmPK, Kinase-Glo ATP luminescence, 1 h; Potency, µM (titrated, usually from 57.5 µM), without a hit: at the highest dose activity change, negative = inhibition, most hits filed as inhibitors; 0.37% of 290,000 active; also: potency is read from the fitted curve at half-maximal effect; % is scaled to controls: 0 for no effect and ±100 for the full control effect
# Target sequence (Q27686 whole entry, looked up): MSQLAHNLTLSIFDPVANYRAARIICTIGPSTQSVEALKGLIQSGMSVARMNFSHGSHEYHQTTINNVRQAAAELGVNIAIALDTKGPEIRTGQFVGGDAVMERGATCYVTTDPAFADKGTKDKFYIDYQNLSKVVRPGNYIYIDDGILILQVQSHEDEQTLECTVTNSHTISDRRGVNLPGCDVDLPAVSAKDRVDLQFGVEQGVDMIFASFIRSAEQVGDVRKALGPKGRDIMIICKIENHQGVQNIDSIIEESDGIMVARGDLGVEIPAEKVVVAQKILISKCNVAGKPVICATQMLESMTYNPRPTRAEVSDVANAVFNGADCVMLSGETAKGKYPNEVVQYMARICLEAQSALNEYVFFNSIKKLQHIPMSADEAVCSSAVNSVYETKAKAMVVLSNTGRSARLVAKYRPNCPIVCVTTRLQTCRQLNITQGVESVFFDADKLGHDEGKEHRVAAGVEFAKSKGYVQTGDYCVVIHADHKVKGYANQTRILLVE
#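 Pyruvate kinase activity monitored as ATP production (luciferase luminescence). Conditions: 0.1 nM enzyme, 0.5 mM PEP, 0.1 mM ADP, 1 h, RT; normalized against uninhibited and no-enzyme wells.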
# Cycloheximide cs: Cycloheximide Counterscreen for Small Molecule Inhibitors of Shiga Toxin. cell reporter, cycloheximide protein synthesis inhibition counterscreen. max response, %. 12% of 300,000 active; in the data active = max response mostly above about 13%, no sharp cut-off; inactive = mostly below about 14%; also: read at 38.3 µM for the half of the compounds with a filed dose; 0% is about no effect
# Active calls of the source: *; ? = inconclusive; nt = no result shown; + = active, no number; [ ] = another dose, or the depositor's remark. Sampled rows, rich in hits. Any-hit rate of the full collection: about 14%. Unless noted, calls follow the shape of the dose curve; as a rule, active = well fitted curve in the direction sought with a large enough effect; inconclusive = small, poorly fitted or top-dose-only effect, or another doubt; inactive = no such curve, though single readings can be large; an effect the other way counts as inactive or inconclusive.
SMILES,Shiga toxin inh,FBPA Giardia inh,NS1 inh,LmPK inhibitor,Cycloheximide cs
Cc1nc(Cl)cc(N/N=C/c2ccc(O)cc2)n1,49*,-15%,-14%,-1%,19*
OCCC1CN(Cc2cn[nH]c2C2CCCCC2)CCN1C1CCCC1 (configuration not stated),-6,-1%,0%,-7%,11
O=C1O[C@@H]([C@H](O)[C@H](O)[C@H](O)CO)[C@@H](O)[C@@H]1O,nt,nt,6%,nt,nt
CC(C)/C=C/CN1CCC(Oc2ccc(C(=O)N3CCCC3)cc2)CC1,-30,nt,5%,-9%,-3
C=C(C(C)=O)C(O)c1cccc(OC)c1 (configuration not stated),nt,1%,nt,nt,nt
O=C(NCCc1ccccc1)c1cccc(Br)c1,79*,-10%,-42%,-1%,39*
COc1ccc(Cn2nnnc2C(c2cc3cc(C)ccc3[nH]c2=O)N2CCOCC2)cc1 (configuration not stated),-3,6%,-10%,0%,-2
O=C(Oc1ccc2c(c1)OCC2=O)c1ccccc1,+,0%,-2%,-8%,44*
O=[N+]([O-])c1cccnc1NCCc1ccccc1,67*,-1%,-3%,?,37*
Cc1ccc(OCc2nc3ccccc3[nH]2)cc1,57*,-2%,-23%,?,61*
C#CCN1C(=O)S/C(=C/c2cc(C)n(CC)c2C)C1=O,103*,-14%,-1%,-5%,74*
COc1cc2c(cc1OC)-c1nnnn1C(C)(C)C2,3,8%,-11%,-1%,4
Cc1cc(C)n2nc(CCc3ccccc3)nc2n1,-2,1%,-11%,3%,10
CC(=O)Nc1cccc(NC(=O)c2cc(C)on2)c1,53*,1%,-7%,-3%,21*
O=C(N/N=C/c1c(O)ccc2ccccc12)c1ccc(Br)o1,-2,0%,-18%,0%,18*
COc1ccc2[nH]c3c(N4CCc5ccccc5C4)ncnc3c2c1,13,-3%,-6%,3%,28*
COc1cc(OC)cc(-c2nnc(SCC(=O)N3CCCc4ccccc43)o2)c1,4,0%,-30%,0%,7
COc1ccc(NC(=O)Nc2cccc(C)n2)c(OC)c1,39*,5%,4%,0%,33*
Cn1cc(/C=N/NC(=O)c2ccccc2O)c2ccccc21,53,11%,-64%,2%,25*
Cc1cc(C)n2nc(C(=O)N/N=C/c3cccs3)nc2n1,17,-5%,-1%,-3%,8
Cc1ccc(NC(=O)N2CCCc3ccccc32)cc1,86*,-5%,-2%,2%,31*
CCn1c(SCC(=O)Nc2nc(C)cs2)nnc1-c1ccoc1C,-15,-5%,5%,3%,4
COc1ccc(C(=O)Nc2ccccc2C(=O)Nc2ccc(C(=O)O)cc2)cc1,35,-18%,-3%,-11%,11*
O=C(NCCn1cc(SCC(=O)N2CCOCC2)c2ccccc21)c1ccccc1,37*,0%,-18%,-2%,19*
CC1Oc2ccccc2N(CC(=O)NC2CCCC2)C1=O (configuration not stated),-6,6%,9%,-1%,-2
SMILES,Shiga toxin inh,FBPA Giardia inh,NS1 inh,LmPK inhibitor,Cycloheximide cs
N=C1/C(=C/c2cccs2)C(=O)N=C2SN=C(SCc3ccccc3)N12,37*,21%,19%,0%,26*
CNc1ccc(/C=C(\C#N)C(=O)Nc2ccccn2)cc1[N+](=O)[O-],-6,-7%,-12%,6%,-4
Cc1noc(/C=C/N(C)C)c1S(=O)(=O)N1CCC(C(=O)NC(C)(C)C)CC1,-2,nt,26%,-1%,5
COc1ccc(NC(=O)CCNC(=O)Cn2ccc3ccccc3c2=O)cc1Cl,25,2%,9%,2%,0
NC(=O)c1ccc(NC(=O)c2ccc(CN3CCOCC3)cc2)cc1,-11,3%,5%,6%,-2
CCCC(=O)N=C1SC2CS(=O)(=O)CC2N1c1ccc(-c2nc3ccc(C)cc3s2)cc1 (configuration not stated),106*,1%,15%,7%,44*
CCS(=O)(=O)n1nc(-c2ccco2)nc1SC,42,28µM*,-3%,8%,7
COc1cc(/C=C/C(=O)NCC2CCCCC2)cc(OC)c1OC,-7,2%,4%,5%,3
Cc1csc(=Nc2ccccc2)n1Cc1ccco1,31,1%,0%,0%,29*
CC(=O)c1ccc(NC(=O)CN(c2c(C)cccc2C)S(C)(=O)=O)cc1,99*,-9%,4%,-1%,23*
N#C/C(=C\c1ccc(N2CCOCC2)cc1)c1ccccc1,19*,-24%,7%,1%,51*
c1ccc(CSc2ncnc3ccccc23)cc1,18,2%,-41%,3%,7
CCOc1ccc(N/C(SC)=C(/C#N)C(N)=O)cc1,24,1%,-15%,-2%,-3
O=C(CCC(=O)N1CCc2ccccc21)N1CCc2ccccc21,nt,nt,21%,nt,nt
Cc1ccc2c(cnn2C(=O)CCCC(=O)NC(C)c2ccccc2)c1 (configuration not stated),10,1%,-69%,2%,10
NCCc1nnc(SCc2ccccc2)o1,-21,-1%,0%,-3%,-6
CC(C)CC(=O)Nc1nnc(SCC(=O)Nc2ccc(F)cc2)s1,-21,3%,nt,4%,-1
O=C(O)NCC1CCCCC1 (tested in a mixture with another compound),nt,nt,-5%,nt,nt
Cc1ccc(-c2nc3n(n2)Cc2ccccc2-3)cc1,14,-17%,-12%,7.9µM*,20*
Cc1sc(NC(=O)C2C3CCC(O3)C2C(=O)O)nc1-c1ccc(CC(C)C)cc1 (configuration not stated),80*,-1%,-40%,-2%,42*
COc1ccc(NC(=O)c2ccc(-n3cncn3)c([N+](=O)[O-])c2)cc1,24,-20%,4%,-1%,-3
CSCCC(NC(=O)OCc1ccccc1)C(=O)NCc1cccnc1 (configuration not stated),-3,2%,-1%,-2%,10
CC1=CC(=Nc2c(C)n(C)n(-c3ccccc3)c2=O)C=C(C)C1=O,-7,?,15%,?,5
Fc1cccc(CSc2nnc3c(n2)[nH]c2ccccc23)c1,44,3%,-4%,0%,19*
COc1ccccc1C(=O)Nc1ccc2c(c1)nc(CCNC(=O)c1ccccc1)n2C,21,1%,4%,-2%,22
Cc1cccc(NC(=O)c2ccc(-c3ccccc3[N+](=O)[O-])o2)c1,61*,-6%,2%,-1%,31*
O=[N+]([O-])c1ccc(C2=NCCO2)cc1,74*,-3%,-60%,-4%,39*
Cc1cc(C)c2c(N)c(C(=O)NN)sc2n1,78*,-13%,15%,-1%,45*
